Source: PubChem BioAssay (NCI)
The panel holds about 83,000 compounds, 20% with a hit somewhere; the sample as a whole holds those more often.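 Testing used 96-well plates and a 48-hour single-concentration exposure. Example: -40 means 40% of the starting cells died.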 Unmarked numbers belong to inactive results. Activity calls are given as the source filed them. The calls were made as follows: active = growth percent below 10; inactive = the rest.

System: M14 melanoma
Experiment: NCI-60 one-dose screen, 48 h (100 = growth as untreated, 0 = no growth, -100 = all killed)
Settings: 10 µM unless noted

For `COC(=O)Nc1nc2ccc(C(=O)c3ccccc3N(C)C3COC3)cc2[nH]1`, which growth is on record?
The growth was 12.8%.

With `CC(C)OC(=O)[C@H](C)N[P@@](=O)(OC[C@@]1(C)O[C@@H](n2cc(F)c(N)nc2=O)C[C@@H]1O[P@](=O)(N[C@@H](C)C(=O)OC(C)C)Oc1ccccc1)Oc1ccccc1` as the compound, how does the growth read?
Its growth is 91.6%.

With `COc1cc2ncnc(Nc3ccc4c(cnn4C(=O)Nc4ccccc4)c3)c2cc1OC` as the compound, how does the growth read?
The growth was 95.7%.

Which growth does the source give for `Cc1nnc(/N=C2\NC(=O)/C(=C/C=C/c3ccccc3)S2)s1` here?
The growth was 49.8%.

For `COC(c1ccccc1)C(Br)C(=O)c1ccccc1` (stereo not drawn), which growth is on record?
The growth was 90.6%.

With `O=C1c2ccccc2CCc2ccccc21` as the compound, how does the growth read?
Its growth is 96.2%.

With `COc1cc2ncnc(-n3ncc4cc(NC(=O)Nc5ccccc5)ccc43)c2cc1OC` as the compound, how does the growth read?
The growth was 6.8% (active).

`COc1cc(-c2cc3cnccc3c3nc(N)c4ccncc4c23)cc(OC)c1OC` was tested. Which growth did it give?
The growth was 68.1%.

`COc1cc(OC)c(NC(=O)n2ncc3cc(Nc4ncnc5ccccc45)ccc32)cc1Cl` was tested. Which growth did it give?
Its growth is 100%.

For `COc1cc(OC)cc(-c2ccc(-c3ccc(C(=N)N)cc3)s2)c1`, which growth is on record?
Its growth is -90.5% (active).

`CC1(C)NCCC[C@]2(C)[C@H]3CC=C4[C@@H]5C[C@](C)(COC(=O)c6ccccc6C(=O)O)CC[C@]5(C)CC[C@@]4(C)[C@]3(C)CC[C@@H]12` was tested. Which growth did it give?
Its growth is 69.3%.

`Nc1ncn([C@@H]2O[C@H](CO)[C@@H](O)C2(F)F)c(=O)n1` was tested. Which growth did it give?
The growth was 15.6%.

Which growth does the source give for `CCOC(=O)c1cc(C(=O)c2ccc(Br)cc2)n2cc(C)cc(C)c12` here?
Its growth is 94.2%.

`Nc1nc2c(c3cnccc13)C(c1cccc(Br)c1)Cc1cnccc1-2` (stereo not drawn) was tested. Which growth did it give?
Its growth is -12.7% (active).

With `O=C1/C(=C\c2cn(-c3nc(N4CCOCC4)nc(N4CCOCC4)n3)c3ccccc23)c2ccccc2N1c1c(Cl)cccc1Cl` as the compound, how does the growth read?
Its growth is 78.2%.

Which growth does the source give for `COc1cc2ncnc(-n3ncc4cc(NC(=O)Nc5ccc(Cl)c(C)c5)ccc43)c2cc1OC` here?
Its growth is 79.3%.

With `CC1=C[C@@H]2c3c(c(O)c(O)c4oc5cc(O)cc(O)c5c(=O)c34)[C@@H](c3cc(O)c(O)c4oc5cc(O)cc(O)c5c(=O)c34)[C@@H]2C(C)(C)C1` as the compound, how does the growth read?
The growth was -47% (active).

`N=C(N)c1ccc(-c2ccc(-c3cc(Cl)cc(Cl)c3)s2)cc1` was tested. Which growth did it give?
Its growth is -85.3% (active).

For `COc1cc2ncnc(-n3ncc4cc(NC(=O)Nc5ccc(Cl)c(Cl)c5)ccc43)c2cc1OC`, which growth is on record?
The growth was -41% (active).

For `CC1=NN(c2cccc(Cl)c2)C(=O)/C1=C\c1cn(-c2nc(N3CCOCC3)nc(N3CCOCC3)n2)c2ccccc12`, which growth is on record?
Its growth is 103%.

Which growth does the source give for `O=C(Nc1ccccc1)Nc1ccc(Nc2ncnc3sc4c(c23)CCCC4)cc1` here?
The growth was 103%.

With `O=c1c(N=Nc2nccs2)c(-c2ccccc2)[nH]n1-c1nc(-c2ccccc2)cs1` as the compound, how does the growth read?
The growth was 28.3%.

How did the growth turn out when `Cc1ccc(OCCn2ccc(=O)n(CCOc3ccc(Cl)cc3C(=O)c3cc(C)cc(C)c3)c2=O)cc1` was run?
The growth was 24.7%.
